From ChEMBL document CHEMBL3988442, “University of Dundee, Small-Polar-MMV Screening Library” (2021)
For some of these results: Results with a measured potency or affinity are listed apart.

Legend:
Design in all cases: scale not given: direction of the effect not stated beside the values
[1] = molecular target: Protein translocase subunit SecA (Escherichia coli (strain K12)) (UniProt P10408); experiment: Assay to Identify E. coli SecA ATPase Inhibitors; format: functional; settings: 30 µM
[2] = molecular target: T1, Ubiquitin-activating enzyme e1, putative (Leishmania donovani (strain BPK282A1)) (UniProt E9BSI1); experiment: Leishmania donovani Ubiquitin Activating Enzyme (LdE1); format: functional; settings: 30 µM
T1 sequence (whole entry): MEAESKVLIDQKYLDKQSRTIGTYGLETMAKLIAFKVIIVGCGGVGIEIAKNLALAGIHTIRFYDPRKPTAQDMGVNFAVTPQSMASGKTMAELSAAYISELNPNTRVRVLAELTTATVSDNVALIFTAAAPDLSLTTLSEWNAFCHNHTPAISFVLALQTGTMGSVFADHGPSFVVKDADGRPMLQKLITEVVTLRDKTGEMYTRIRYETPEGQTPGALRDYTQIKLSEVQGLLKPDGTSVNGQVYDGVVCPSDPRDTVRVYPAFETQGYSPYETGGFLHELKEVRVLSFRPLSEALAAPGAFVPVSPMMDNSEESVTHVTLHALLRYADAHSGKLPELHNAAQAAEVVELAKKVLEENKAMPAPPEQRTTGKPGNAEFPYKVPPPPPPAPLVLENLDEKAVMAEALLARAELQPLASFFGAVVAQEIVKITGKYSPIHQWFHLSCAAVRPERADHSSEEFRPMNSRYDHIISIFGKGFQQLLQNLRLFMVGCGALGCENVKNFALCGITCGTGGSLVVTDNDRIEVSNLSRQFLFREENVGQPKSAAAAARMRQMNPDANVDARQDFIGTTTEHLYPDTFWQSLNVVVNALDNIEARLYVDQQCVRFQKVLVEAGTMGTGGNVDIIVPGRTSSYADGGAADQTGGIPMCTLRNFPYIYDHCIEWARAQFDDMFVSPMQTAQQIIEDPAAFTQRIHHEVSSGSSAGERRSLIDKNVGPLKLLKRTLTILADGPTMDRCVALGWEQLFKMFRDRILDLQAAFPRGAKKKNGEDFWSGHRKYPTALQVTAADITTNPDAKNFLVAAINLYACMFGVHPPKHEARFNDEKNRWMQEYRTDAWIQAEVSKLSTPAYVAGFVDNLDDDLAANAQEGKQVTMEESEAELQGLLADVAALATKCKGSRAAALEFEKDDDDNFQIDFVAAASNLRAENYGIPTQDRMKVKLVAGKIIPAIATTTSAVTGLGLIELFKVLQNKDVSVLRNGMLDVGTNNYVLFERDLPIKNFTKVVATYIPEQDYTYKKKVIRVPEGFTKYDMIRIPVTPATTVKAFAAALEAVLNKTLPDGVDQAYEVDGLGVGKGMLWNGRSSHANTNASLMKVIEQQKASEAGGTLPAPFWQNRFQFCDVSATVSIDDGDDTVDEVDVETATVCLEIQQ

[3] = molecular target: AMP-activated protein kinase, AMPK (Homo sapiens) (UniProt P54646+O43741+P54619+Q9UGJ0+Q9Y478+Q13131+Q9UGI9); experiment: AMP-dependent Kinase enzyme assay. An in vitro enzyme assay that detects ADP turnover that is directly proportional to AMPK activity. This uses naive AMPK that is activated during the assay with MK-8722; format: functional; settings: 30 µM
[4] = molecular target: Sialic acid-binding Ig-like lectin 9 (Homo sapiens) (UniProt Q9Y336); experiment: Hs-Siglec9 ALPHAscreen SOP 20170721; settings: 10 µM
Sialic acid-binding Ig-like lectin 9 (Homo sapiens), sequence (Q9Y336 whole entry): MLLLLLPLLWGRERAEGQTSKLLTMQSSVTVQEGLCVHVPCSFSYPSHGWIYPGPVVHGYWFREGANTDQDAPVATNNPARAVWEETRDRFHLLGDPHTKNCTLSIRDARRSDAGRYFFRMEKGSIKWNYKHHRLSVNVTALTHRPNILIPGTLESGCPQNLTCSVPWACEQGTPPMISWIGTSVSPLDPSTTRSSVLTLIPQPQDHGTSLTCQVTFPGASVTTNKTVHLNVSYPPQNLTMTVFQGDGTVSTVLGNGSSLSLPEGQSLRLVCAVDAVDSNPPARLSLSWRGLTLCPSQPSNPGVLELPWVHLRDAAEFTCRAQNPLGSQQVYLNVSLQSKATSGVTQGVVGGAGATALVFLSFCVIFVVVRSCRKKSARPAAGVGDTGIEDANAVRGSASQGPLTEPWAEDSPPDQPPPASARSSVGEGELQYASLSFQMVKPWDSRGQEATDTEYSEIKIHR

Trypanosoma cruzi = experiment: Trypanosoma cruzi phosphomannomutase and mannose-1-phosphate guanylyltransferase assay; format: functional; settings: 10 µM
[5] = molecular target: T2, Arginase-2, mitochondrial (Homo sapiens) (UniProt P78540); experiment: in vitro enzyme assay to detect the production of urea directly proportional to the activity of Arginase II; format: functional; settings: 33.3 µM; note: in the data most compounds retested in dose-response had high values
T2 sequence (whole entry): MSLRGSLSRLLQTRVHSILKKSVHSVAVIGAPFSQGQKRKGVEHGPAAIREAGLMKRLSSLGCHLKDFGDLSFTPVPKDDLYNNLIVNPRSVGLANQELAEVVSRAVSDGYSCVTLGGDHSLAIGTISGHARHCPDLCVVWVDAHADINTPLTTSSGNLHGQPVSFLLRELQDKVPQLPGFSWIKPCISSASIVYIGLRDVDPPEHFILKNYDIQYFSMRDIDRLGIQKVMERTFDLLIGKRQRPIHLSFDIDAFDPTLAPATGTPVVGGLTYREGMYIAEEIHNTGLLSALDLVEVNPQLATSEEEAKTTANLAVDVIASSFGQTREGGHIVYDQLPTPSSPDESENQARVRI

[6] = molecular target: T3, Proteasome subunit beta (Trypanosoma cruzi) (UniProt O96673); experiment: Trypanosoma cruzi proteasome chymotrypsin-like activity (TcProtChymo) assay.; note: in the data most compounds retested in dose-response had high values; format: functional; settings: 9.37 µM
T3 sequence (whole entry): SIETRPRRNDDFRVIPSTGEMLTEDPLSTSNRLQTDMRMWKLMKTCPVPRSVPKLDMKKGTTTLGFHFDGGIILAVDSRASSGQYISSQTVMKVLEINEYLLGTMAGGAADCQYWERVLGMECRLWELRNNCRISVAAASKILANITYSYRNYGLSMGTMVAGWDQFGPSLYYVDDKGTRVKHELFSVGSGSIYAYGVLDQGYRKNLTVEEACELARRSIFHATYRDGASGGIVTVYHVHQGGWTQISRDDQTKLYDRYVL

Homo sapiens = species: Homo sapiens; experiment: To identify inhibition of the IFN signalling (Jak-Stat) pathway via expression of an eGFP reporter gene under the control of an IFN-stimulated response element (ISRE) containing MxA promoter.; format: functional; settings: 30 µM
[7] = molecular target: T4, Tyrosyl-tRNA synthetase, putative (Trypanosoma cruzi (strain CL Brener)) (UniProt Q4DSP6); experiment: Trypanosoma cruzi tyrosyl tRNA synthetase (TcYRS) _High Tyrosine SOP; format: functional; settings: 30 µM; note: in the data most compounds retested in dose-response had high values
T4 sequence (whole entry): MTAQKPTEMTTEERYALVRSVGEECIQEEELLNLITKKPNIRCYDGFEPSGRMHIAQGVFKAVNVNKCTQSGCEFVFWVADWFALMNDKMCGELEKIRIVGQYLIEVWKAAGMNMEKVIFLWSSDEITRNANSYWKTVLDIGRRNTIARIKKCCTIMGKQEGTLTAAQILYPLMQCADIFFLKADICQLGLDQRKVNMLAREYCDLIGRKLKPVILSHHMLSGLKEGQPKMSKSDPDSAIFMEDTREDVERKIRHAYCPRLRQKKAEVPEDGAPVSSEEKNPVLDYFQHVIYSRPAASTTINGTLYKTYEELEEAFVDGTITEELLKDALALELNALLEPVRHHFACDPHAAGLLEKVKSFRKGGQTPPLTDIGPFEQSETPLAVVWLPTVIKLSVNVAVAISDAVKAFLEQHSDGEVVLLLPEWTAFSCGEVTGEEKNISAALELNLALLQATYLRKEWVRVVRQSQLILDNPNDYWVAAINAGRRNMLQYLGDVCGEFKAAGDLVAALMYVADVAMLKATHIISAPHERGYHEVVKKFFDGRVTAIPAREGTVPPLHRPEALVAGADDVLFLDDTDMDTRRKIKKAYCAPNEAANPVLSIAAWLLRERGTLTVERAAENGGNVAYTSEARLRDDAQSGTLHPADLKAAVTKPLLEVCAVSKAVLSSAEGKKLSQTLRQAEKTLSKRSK

[8] = molecular target: T4, Tyrosyl-tRNA synthetase, putative (Trypanosoma cruzi (strain CL Brener)); experiment: Trypanosoma cruzi tyrosyl tRNA synthetase (TcYRS) SOP; format: functional; settings: 30 µM
[9] = molecular target: Chromo domain-containing protein 1 (Saccharomyces cerevisiae (strain ATCC 204508 / S288c) (Baker's yeast)) (UniProt P32657); experiment: ScCHD-1 Enzyme Inhibition Assay; format: functional; settings: 30 µM; note: in the data most compounds retested in dose-response had high values
Chromo domain-containing protein 1 (Saccharomyces cerevisiae (strain ATCC 204508 / S288c) (Baker's yeast)), sequence (P32657 whole entry, the tested form may be a part): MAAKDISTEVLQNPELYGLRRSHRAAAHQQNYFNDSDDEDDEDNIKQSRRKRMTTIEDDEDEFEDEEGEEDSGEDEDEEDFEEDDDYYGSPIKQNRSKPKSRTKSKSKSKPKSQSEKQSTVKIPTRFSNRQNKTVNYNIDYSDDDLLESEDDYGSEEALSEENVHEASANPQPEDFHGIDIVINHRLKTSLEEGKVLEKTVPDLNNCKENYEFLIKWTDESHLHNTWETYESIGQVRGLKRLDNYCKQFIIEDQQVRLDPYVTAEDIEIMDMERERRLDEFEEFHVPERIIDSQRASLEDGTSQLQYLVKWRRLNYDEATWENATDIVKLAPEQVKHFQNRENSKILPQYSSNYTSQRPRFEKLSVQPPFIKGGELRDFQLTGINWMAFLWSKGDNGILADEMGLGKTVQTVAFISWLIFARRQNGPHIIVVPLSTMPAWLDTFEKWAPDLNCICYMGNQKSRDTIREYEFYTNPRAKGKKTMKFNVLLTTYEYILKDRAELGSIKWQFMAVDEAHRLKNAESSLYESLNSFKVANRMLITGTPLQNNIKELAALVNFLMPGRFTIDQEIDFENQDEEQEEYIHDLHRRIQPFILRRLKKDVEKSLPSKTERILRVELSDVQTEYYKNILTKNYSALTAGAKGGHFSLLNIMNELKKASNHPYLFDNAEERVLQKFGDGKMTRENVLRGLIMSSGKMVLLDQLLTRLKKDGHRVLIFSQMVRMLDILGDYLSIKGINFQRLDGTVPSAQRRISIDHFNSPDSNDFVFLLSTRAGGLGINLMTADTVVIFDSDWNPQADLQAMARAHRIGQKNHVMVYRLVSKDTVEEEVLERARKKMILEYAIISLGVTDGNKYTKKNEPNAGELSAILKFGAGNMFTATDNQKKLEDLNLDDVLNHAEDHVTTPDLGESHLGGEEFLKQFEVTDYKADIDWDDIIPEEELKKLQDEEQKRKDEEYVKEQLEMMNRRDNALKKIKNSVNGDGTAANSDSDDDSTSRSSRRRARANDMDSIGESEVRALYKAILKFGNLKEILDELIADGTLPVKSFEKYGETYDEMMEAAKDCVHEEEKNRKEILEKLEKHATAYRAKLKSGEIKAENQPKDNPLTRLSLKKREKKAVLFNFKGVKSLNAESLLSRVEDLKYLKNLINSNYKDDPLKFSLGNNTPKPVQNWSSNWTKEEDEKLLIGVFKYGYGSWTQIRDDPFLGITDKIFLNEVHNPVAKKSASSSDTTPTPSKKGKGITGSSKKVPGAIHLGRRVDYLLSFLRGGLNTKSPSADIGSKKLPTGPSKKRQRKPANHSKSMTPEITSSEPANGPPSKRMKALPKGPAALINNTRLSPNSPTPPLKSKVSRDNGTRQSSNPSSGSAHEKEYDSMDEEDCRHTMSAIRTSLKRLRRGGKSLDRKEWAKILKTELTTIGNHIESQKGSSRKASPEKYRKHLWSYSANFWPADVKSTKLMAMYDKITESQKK

Protein translocase subunit SecA (Escherichia coli (strain K12)), sequence (P10408 whole entry): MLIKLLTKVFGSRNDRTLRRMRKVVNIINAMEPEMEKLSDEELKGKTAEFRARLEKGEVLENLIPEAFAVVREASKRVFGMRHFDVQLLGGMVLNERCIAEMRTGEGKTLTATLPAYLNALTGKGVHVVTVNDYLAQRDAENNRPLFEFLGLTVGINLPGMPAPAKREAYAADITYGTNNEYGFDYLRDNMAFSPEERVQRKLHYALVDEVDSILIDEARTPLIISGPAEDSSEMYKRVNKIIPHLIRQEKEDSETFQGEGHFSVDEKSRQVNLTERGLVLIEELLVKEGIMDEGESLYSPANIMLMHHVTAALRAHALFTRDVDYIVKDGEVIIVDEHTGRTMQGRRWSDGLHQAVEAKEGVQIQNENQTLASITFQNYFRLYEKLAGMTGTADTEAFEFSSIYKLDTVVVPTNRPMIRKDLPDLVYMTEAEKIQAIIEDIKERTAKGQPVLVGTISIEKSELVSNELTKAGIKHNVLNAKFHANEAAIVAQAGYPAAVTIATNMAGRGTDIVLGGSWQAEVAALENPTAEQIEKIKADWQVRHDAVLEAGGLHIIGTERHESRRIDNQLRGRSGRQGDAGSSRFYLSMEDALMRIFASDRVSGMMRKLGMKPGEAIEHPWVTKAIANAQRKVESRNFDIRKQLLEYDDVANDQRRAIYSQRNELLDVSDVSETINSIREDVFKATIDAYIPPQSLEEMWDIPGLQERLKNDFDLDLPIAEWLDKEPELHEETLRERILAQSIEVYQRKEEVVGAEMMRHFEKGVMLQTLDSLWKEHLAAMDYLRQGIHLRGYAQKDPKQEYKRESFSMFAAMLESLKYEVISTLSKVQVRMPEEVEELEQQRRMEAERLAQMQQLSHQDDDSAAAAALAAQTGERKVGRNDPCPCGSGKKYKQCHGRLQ

Row | Compound | Percent Effect [1] | Percent Effect [2] | Percent Effect [3] | Percent Effect [4] | Percent Effect (Trypanosoma cruzi) | Percent Effect [5] | Percent Effect [6] | Percent Effect (Homo sapiens) | Percent Effect [7] | Percent Effect [8] | Percent Effect [9]
1 | CCc1n[nH]c(C2CN(CCc3ccncc3)CCO2)n1 (stereo not given) | -6.01% | 3.8% | 7.99% | 7.24% | 0.103% | 0.215% | 1.72% | 14% | 1.04% | 7.59% | -9.31%
2 | CC(C)Oc1cccc(C(O)CNC(=O)CCc2ccncc2)c1 (stereo not given) | -3.24% | -5.48% | 2.43% | 13.4% | -3.97% | -7.58% | 3.85% | 0.683% | 1.04% | 3.7% | 5.03%
3 | Cc1ccccc1CN1CCC(NCC2CNc3ccnn3C2)CC1 (stereo not given) | -0.777% | 0% | -17.1% | -4.24% | 1.27% | 1.24% | 11.4% | -3.35% | 6.45% | 13.6% | -5.59%
4 | Cc1nn(C)c(N(C)C)c1CNCc1cccnc1 | -5.22% | -2.7% | -6.42% | -9.25% | -5.38% | -1.74% | 12.4% | -10.3% | -4.3% | -6.17% | -0.598%
5 | Cc1nc(CN2CCCC(N(C)CCc3ccncc3)C2)no1 (stereo not given) | 0.743% | 18.9% | -12.8% | -5.86% | -2.51% | 6.84% | 10.4% | 24.3% | 0% | 13.4% | 0.929%
6 | CC(=O)c1cn(CC(=O)NC(C(=O)O)C(C)C)c2ccccc12 (stereo not given) | -5.18% | -2.67% | 1.25% | -4.07% | -3.99% | -1.04% | 8.72% | -13.9% | 1.64% | 1.24% | 3.17%
7 | CC(C)(CNC(=O)OC(C)(C)C)NC(=O)C1CC(=O)N(C2CC2)C1 (stereo not given) | -7.68% | -2.7% | -1.58% | -8.17% | -8.11% | -1.24% | 7.3% | 20.6% | -2.15% | 3.7% | -4.06%
8 | Cc1ccc(CNC2CCCc3c2cnn3C)s1 (stereo not given) | -5.39% | 13% | 5.11% | 1.58% | 6.95% | 0.21% | 17.1% | 9% | 9.52% | 21.2% | -7.9%
9 | N#Cc1ccnc(N2CCN(Cc3cccc(F)c3)CC2)c1 | -3.54% | 18.9% | -3.8% | 19.9% | 4.2% | 3.23% | 9.01% | 4.37% | 4.3% | 16.1% | -8.71%
10 | CCCn1nc2c(cc1=O)CN(CCCN1CCCC1=O)CC2 | -3.62% | -2.7% | -101% | 1.97% | -2.55% | -1.6% | 29.6% | 17.5% | 4.43% | -1.24% | -3.69%
11 | O=C1NCCN1C1CCCN(Cc2nnc(-c3ccc(F)cc3)o2)C1 (stereo not given) | -1.01% | 2.7% | -4.34% | 16.6% | 6.04% | 2.03% | 9.7% | -7.13% | 3.96% | 15.8% | -2.67%
12 | COCc1cccc(CNC(=O)CN2CCCC2c2noc(C)n2)c1 (stereo not given) | -2.68% | 23.7% | -2.93% | 3.2% | 5.83% | -2.68% | 15.5% | 1.75% | 4.41% | 24.4% | -13%
13 | COc1ccc(C)cc1NC(=O)Nc1cnc(N2CCN(C)CC2)nc1 | -1.71% | 7.79% | 2.48% | -0.124% | 5.42% | -12.3% | 8.18% | 36.4% | 6.35% | 11.5% | -11.3%
14 | Cn1ncc2c1CCCC2NCc1cnc(-c2ccccc2)nc1 (stereo not given) | -8.3% | 13.5% | -13.8% | 24.2% | 4.62% | -7.21% | 1.44% | 22.4% | 2.46% | 18.5% | -12.3%
15 | Cc1csc(CNC(=O)NC2CCN(c3ncccn3)CC2)n1 | -4.13% | 11% | -4.87% | 16.2% | 4.37% | -3.19% | 12.6% | 5.21% | 10.4% | 25.9% | -3.12%
16 | COc1cccc(CN(C)C(=O)Nc2ccc3c(c2)OCCO3)c1 | -0.723% | 18.4% | -0.168% | -10.2% | 0.0974% | 2.37% | 26.6% | 22.9% | 1.06% | 10.4% | -8.52%
17 | Cc1cnn(C2CCCN(C(=O)c3cc(C)sc3C)C2)c1 (stereo not given) | 2.61% | 7.89% | 4.46% | -9.37% | -4.97% | 1.18% | 18.7% | -4.44% | 5.32% | 7.79% | -5.57%
18 | CCCOc1ccc(NC(=O)NCCC(=O)N(C)C)cc1Cl | -2.86% | 13.7% | -18.2% | 4.95% | 4.5% | 0.909% | 19% | 12.8% | 4.3% | 12.5% | -6.34%
19 | c1ccc(OC[C@]23COC[C@H]2CN(c2ncccn2)C3)nc1 | 0.189% | 8% | 1.07% | 5.7% | 6.37% | -59.3% | 12.7% | -4.34% | 3.12% | 17.5% | -8.1%
20 | CC(C)(CNC(=O)CCOc1cccc(F)c1)C(N)=O | -1.29% | 7.89% | 1.89% | 3.39% | -7.14% | 3.06% | 10.5% | 12% | 5.39% | 12.2% | -1.57%
